Pol eta inh = qHTS for Inhibitors of Polymerase Eta. DNA polymerase eta (Homo sapiens), Q9Y253. recombinant Pol eta, fluorescent DNA replication assay. Potency, µM (doses to about 114 µM), without a hit: at the top dose activity change, negative = inhibition, usual class: inhibitors. 390,000 compounds, 1.2% hits; note: potency is the fitted concentration of half-maximal effect; % is set by controls: 0 for no effect and ±100 for the full control effect
Target sequence (Q9Y253 whole entry, looked up): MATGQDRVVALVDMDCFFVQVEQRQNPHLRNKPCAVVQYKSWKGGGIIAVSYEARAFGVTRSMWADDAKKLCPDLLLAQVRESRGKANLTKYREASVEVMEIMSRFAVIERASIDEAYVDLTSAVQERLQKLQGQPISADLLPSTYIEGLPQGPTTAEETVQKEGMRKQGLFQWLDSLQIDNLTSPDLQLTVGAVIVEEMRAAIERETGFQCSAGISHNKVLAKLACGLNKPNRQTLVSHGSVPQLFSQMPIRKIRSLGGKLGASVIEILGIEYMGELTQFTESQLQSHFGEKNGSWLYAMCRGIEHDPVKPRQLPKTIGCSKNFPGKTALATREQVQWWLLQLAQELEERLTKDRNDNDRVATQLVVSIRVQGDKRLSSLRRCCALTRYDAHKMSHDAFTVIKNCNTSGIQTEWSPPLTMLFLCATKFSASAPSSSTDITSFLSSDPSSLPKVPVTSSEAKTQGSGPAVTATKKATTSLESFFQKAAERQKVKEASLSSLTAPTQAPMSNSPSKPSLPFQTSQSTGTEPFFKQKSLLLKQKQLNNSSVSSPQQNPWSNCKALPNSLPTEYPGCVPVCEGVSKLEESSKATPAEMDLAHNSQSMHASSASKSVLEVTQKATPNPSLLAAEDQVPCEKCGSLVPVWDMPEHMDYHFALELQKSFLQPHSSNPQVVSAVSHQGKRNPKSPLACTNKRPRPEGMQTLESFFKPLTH
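Pol eta at 10 nM preincubated with compounds 15 min at room temperature; reaction started with fluorescent substrate (50 nM final) and read kinetically at 0 and 10 min.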
POLI inh = qHTS for Inhibitors of Polymerase Iota; 390,000 compounds, 1% hits; DNA polymerase iota (Homo sapiens), Q9UNA4; Potency, µM (highest dose often 115 µM), for the others: top-dose activity, negative = inhibition, most hits filed as inhibitors; Pol iota fluorescent replication assay, 10 min; note: potency is the fitted concentration of half-maximal effect
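Fluorescent replication assay read twice, at 0 min and 10 min after adding 50 nM (final) substrate. Enzyme (10 nM) and compounds were first incubated 15 min at room temperature; enzyme-free buffer wells were negative controls.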
PI4K2A inh = qHTS for small molecular inhibitors of PI4K2A. purified PI4K2A, ADP-Glo luminescence, 1 h; hits give low values. 420,000 compounds, 0.13% hits. activity change, negative = inhibition, % at 76.9 µM. AID 1346378, 2018. Phosphatidylinositol 4-kinase type 2-alpha (Homo sapiens), Q9BTU6; in the data active = activity change below about -50%; inconclusive = mostly about -30% to -49%;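 note: -100% = wells without enzyme as full effect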
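Compounds are screened against recombinant PI4K2A using PI as substrate and ATP, the latter dispensed at 300 microM. Reactions run one hour at ambient temperature before ADP-Glo detection; full inhibition defined by wells lacking enzyme.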
Pol kappa inh = qHTS for Inhibitors of Polymerase Kappa; DNA polymerase kappa (Homo sapiens), Q9UBT6; purified Pol kappa, fluorescent DNA synthesis assay, 10 min; Potency, µM (titrated, usually from 107 µM), inactives show at the top dose activity, negative = inhibition, usual class: inhibitors; 400,000 compounds, 0.53% hits; AID 588579, 2011; note: potency is the fitted concentration of half-maximal effect; % is set by controls: 0 for no effect and ±100 for the full control effect
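10 nM Pol kappa was preincubated with compounds for 15 min at room temperature. Reaction started with 50 nM (final) substrate. Fluorescence read kinetically at 0 and 10 min.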
PI5P4Ka inh = qHTS for Inhibitors of phosphatidylinositol 5-phosphate 4-kinase (PI5P4K); Phosphatidylinositol 5-phosphate 4-kinase type-2 alpha (Homo sapiens), P48426; PI5P4Kalpha enzyme, ADP-Glo luminescence, 60 min; hits give low values; max response, %; 330,000 compounds, 1.2% hits; AID 652105, 2013; active = max response of -50% or lower; inconclusive = between -30% and -50%; inactive = -30% or higher; note: value at the top dose of about 77 µM; % is set by controls: 0 for no effect and ±100 for the full control effect
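Luminescence from ADP-Glo served as readout of PI5P4Kalpha activity in a qHTS format. Reaction: enzyme, substrate, compound, ATP at 5 microM final, 60 min at RT.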
POLB inh = qHTS Assay for Inhibitors of DNA Polymerase Beta; Pol beta primer extension/strand displacement, fluorescence kinetic; Potency, µM (series often up to 114 µM), inactives show at the top dose activity change, negative = inhibition, most hits filed as inhibitors; 340,000 compounds, 1.3% hits; AID 485314, 2010; note: potency is the fitted concentration of half-maximal effect; % is set by controls: 0 for no effect and ±100 for the full control effect
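Reaction started by 50 nM substrate onto compound-treated Pol beta (10 nM, 15 min preincubation, room temperature); plates read at 0 min and 10 min. Normalized concentration-effect data fitted by four-parameter Hill equation.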
* marks the source's active call; other numbers are inactive results; i = inactive; ? = inconclusive; / = not tested or not shown; [ ] = another dose, or the depositor's remark. Only some compounds are listed: those with a hit (about 2.8% of all), similar ones and a draw of the others. Unless noted, calls come from the whole dose curve; as a rule, active = well fitted inhibition curve with a large enough effect; inconclusive = small, poorly fitted or top-dose-only effect, or another doubt; inactive = no such curve, though single readings can be large or run the other way.

SMILES	Pol eta inh	POLI inh	PI4K2A inh	Pol kappa inh	PI5P4Ka inh	POLB inh
COc1ccc(N(Cc2cc(=O)[nH]c3ccccc23)C(=O)CCl)cc1	35µM*	8%	13	3%	2	32%
COc1ccccc1N1C(=O)C2CC(C)=C(C)CC2C1=O (stereo not drawn)	10%	7%	-1	-6%	/	20%
N#CC1=C(N)NC(=S)C(C(N)=O)C1c1ccc([N+](=O)[O-])cc1 (stereo not drawn)	-3%	?	-4	-3%	-56*	0%
CCN(CC)S(=O)(=O)c1ccc2c(c1)N(CC(=O)Nc1c(C)cccc1C)C(=O)C1CCCN21 (stereo not drawn)	/	-14%	2	0%	/	38%
CCCCCCCCCC[n+]1cccc2cc(Cl)ccc21	/	10%	/	5%	/	/
Cc1cccc(Nc2n[nH]c(=S)s2)c1C	7%	-14%	1	-9%	/	7%
CSC1=NSC2=NC(=O)/C(=C\c3ccc(OC(=O)c4ccco4)cc3)C(=N)N12	?	?	1	-31%	-53*	-29%
CCOc1ccc(-n2c(Cc3ccccc3)nnc2SCc2nc(-c3ccccc3OC)no2)cc1	-20%	17%	-1	-1%	/	0%
O=C(O)CCn1cc(/C=C2\SC(=S)NC2=O)c(-c2ccccc2)n1	-10%	32%	5	-15%	?	17%
O=C(Nc1cccc(C(=O)Nc2ccc(S(=O)(=O)O)c3cc(S(=O)(=O)O)cc(S(=O)(=O)O)c23)c1)Nc1cccc(C(=O)Nc2ccc(S(=O)(=O)O)c3cc(S(=O)(=O)O)cc(S(=O)(=O)O)c23)c1	1.8µM*	10µM*	?	1.9µM*	/	2.4µM*
Cc1ccc2cc(C#N)c(SCC(=O)NCc3ccco3)nc2c1	?	?	-21	-43%	1	22µM*
O=C(O)CC1CCC(=C(Cl)Cl)C1 (stereo not drawn)	50µM*	?	4	-16%	/	?
COc1ccc(/C=N/NC(=O)C(O)(c2ccccc2)c2ccccc2)cc1OC	-23%	0%	-5	-13%	-6	14µM*
COc1ccc(C2C=C3CN(C(=O)OC(C)(C)C)S(=O)(=O)C3CC2OC(=O)c2cccc(C)c2)cc1 (stereo not drawn)	/	17%	/	0%	/	/
Nc1c(/C=C2\C=Nc3ccccc32)c(=O)nc2sc(CC(=O)N3CCOCC3)nn12	-15%	4%	-2	-3%	-53*	2%
COC(=O)c1ccccc1NC(=O)COC(=O)/C=C/c1ccco1	-3%	29%	3	3%	-1	?
CCC(C)NC(=O)C1CCN(S(=O)(=O)c2cc([N+](=O)[O-])ccc2Cl)CC1 (stereo not drawn)	-17%	58%	1	-12%	0	-1%
O=C(NNc1nc(=O)c2cccnc2s1)c1ccccc1O	-18%	60%	13	-5%	-68*	-13%
O=C(OCc1cc(=O)n2nc(C3CCCCC3)sc2n1)c1ccccc1Cl	-14%	-5%	10	-21%	/	-1%
CN(C)S(=O)(=O)c1cccc(NC(=O)NCCCl)c1	-19%	-13%	7	0%	-4	27%
c1coc(C2Nc3ccccc3C3OCCC23)c1 (stereo not drawn)	-5%	0%	-2	-9%	5	8%
c1ccn(-c2ccc(-c3ccn[nH]3)cc2)c1	-19%	4%	2	-15%	12	-14%
COc1cc(/C=C2\SC(c3ccccc3)=NC2=O)cc(Cl)c1O	?	39%	-1	-17%	-99*	-4%
O=C(Nc1ccncc1)c1cc2ccccc2cc1O	-12%	7.9µM*	-10	-1%	-19	/
O=[N+]([O-])c1cc2c(cc1CN1CCN(CCOCCO)CC1)OCO2	-2%	7.9µM*	-21	?	-1	19%
SMILES	Pol eta inh	POLI inh	PI4K2A inh	Pol kappa inh	PI5P4Ka inh	POLB inh
COc1ccc(Cl)cc1Nc1nc2ccc(C(=O)c3ccccc3)cc2n2cnnc12	11%	-10%	-2	5%	/	24%
CCC[C@H]1[C@@H](N(C)Cc2ccccc2)CC[C@@]23CCCN2C(=O)CCC[C@@H]13	/	/	1	/	/	/
O=C(NOCC1CC1)c1ccc(F)c(F)c1Nc1ccc(I)cc1Cl	/	/	1	/	/	/
COc1ccc(C(=O)COC(=O)/C=C/c2ccccc2)cc1	-4%	12%	-3	0%	-7	75%
COc1cccc2sc(N(Cc3cccnc3)C(=O)C3COc4ccccc4O3)nc12 (stereo not drawn)	8%	6%	-3	-9%[60.1 µM]	/	-5%
CCc1cc(C(=O)/C=C/c2cc3c(cc2C)OCCO3)c(O)cc1O	/	16%	/	-4%	/	/
CCOc1ccccc1C=C1SC(=S)NC1=O	?	19%	9	-14%	-66*	/
N/C(=N\N=C\c1ccnc2ccccc12)SC1CC(=O)N(c2ccc(Br)cc2)C1=O (stereo not drawn)	25µM*	3%	-1	-5%	0	?
CN(/C=C/C(=C\C=[N+](C)c1ccccc1)OCCCS(=O)(=O)[O-])c1ccccc1	-4%	?	-18	?	-4	50µM*
O=C1OCCC1Sc1nc2ccccc2c(=O)n1Cc1ccc(F)cc1 (stereo not drawn)	?	?	3	-29%	-14	25µM*
CC(C(=O)NC1CCCC1)n1c(-c2ccncc2)nc2ccccc21 (stereo not drawn)	/	/	6	/	4	/
Cc1ccc(C2C(C#N)=C(N)Oc3n[nH]c(-c4cccs4)c32)cc1 (stereo not drawn)	-18%	33%	1	-7%	?	0%
COc1ccccc1N(CC(=O)NC1CC2CCC1C2)S(=O)(=O)c1ccc(C)cc1 (stereo not drawn)	?	7%	3	-16%	2	37%
O=C(NCCc1ccccc1)C1CC(=O)N(C2CCCCC2)C1 (stereo not drawn)	-2%	17%	-5	4%	4	80%
N#Cc1cccc(NC(=O)OC2CC3CC2[C@H]2CCCCN2C3)c1 (stereo partly drawn)	/	/	-4	/	/	/
Nc1ccc2nn(-c3cc([N+](=O)[O-])ccc3O)nc2c1	45µM*	24%	2	-24%	-29	6%
COc1ccc(OC)c(/C=C2\SC(=S)N(NS(=O)(=O)c3ccc(C)cc3)C2=O)c1	79µM*	37%	-4	-27%	-67*	?
CCOC(=O)C1=C(C)N=c2s/c(=C\c3ccc(C(=O)O)cc3)c(=O)n2C1c1ccc(OC)cc1OC (stereo not drawn)	-22%	25%	-3	9%	-5	/
Cc1c(N=C2C=CC(=O)c3ccccc32)c(=O)n(-c2ccccc2)n1C	45µM*	?	-14	-7%	-62*	?
O=C1CCC/C1=C/Nc1ccc2c(c1)OCO2	5%	22%	0	-3%	5	25µM*

Bioassay records from PubChem BioAssay.
